Assay outcomes: PubChem, National Center for Advancing Translational Sciences (NCATS)
An excerpt weighted towards active compounds, which were near 11% of everything screened.
Sfp inh – Sfp phosphopantetheinyl transferase inhibition | 310,000 tested, 3.5% active | Potency, µM, most hits filed as inhibitors | AID 1490 | Biochemical Sfp PPTase activity, qHTS;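 further: the enzyme is Sfp with the accession as filed and its product quenches rhodamine fluorescence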
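Buffer: 50 mM Hepes-Na pH 7.6, 10 mM MgCl2, 0.01% Nonidet P-40, 0.01% BSA. Enzyme 15 nM, pre-exposed to compound 15 min; substrates then added and fluorescence change tracked over 30 min.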
Tau fibril FP – blocks human tau fibril formation measured by polarization; K18 P301L tau heparin fibrillization, Alexa594 FP, 6 h; Potency, µM (series often up to 57.7 µM), usual class: inhibitors; 280,000 tested, 0.39% active; further: nearly all actives have a fitted effect of over 55% in size
Target sequence (P10636 561-689 P618L limits assumed): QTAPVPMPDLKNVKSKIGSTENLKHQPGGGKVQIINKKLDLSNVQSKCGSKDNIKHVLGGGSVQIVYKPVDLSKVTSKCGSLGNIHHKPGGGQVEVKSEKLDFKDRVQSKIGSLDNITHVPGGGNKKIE
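Human K18 P301L fragment (15 uM unlabeled plus 0.24 uM Alexa 594-labeled) in 100 mM sodium acetate pH 7 with compound, aggregation induced by 20 uM heparin for 6 hr at 37 C. ThT (30 uM) added for 1 hr, then Alexa 594 FP read.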
Coupling enz – inhibits coupling enzyme system, counter-screen for aldolase hits; coupling enzyme system counterscreen, AmpLite Red fluorescence; activity change, negative = inhibition, % at 58.2 µM, hits read low; 290,000 tested, 0.67% active; AID 2472; in the data active means activity change below about -30%
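Counterscreen of the coupled detection system alone, without aldolase: glyceraldehyde-3-phosphate coupling enzymes plus AmpLite Red readout. Compounds at 57.5 uM final, 10 min RT preincubation, 20 min RT reaction, fluorescence 525/598 nm.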
Tau ThT inhib – blocks human tau fibril formation measured by thioflavin T; P10636; Potency, µM (series often up to 57.4 µM), actives largely listed as inhibitors; recombinant tau K18 P301L, heparin-induced fibrillization, ThT fluorescence; 270,000 tested, 2.1% active; further: nearly all actives have a fitted effect of over 55% in size
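Using a mix of unlabeled (15 uM) and Alexa 594-labeled (0.24 uM) tau K18 P301L, heparin-triggered fibrillization over 6 hr at 37 C was scored by ThT fluorescence.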
Tau fluor cs – counter-screen for tau fibril formation inhibitors. tau K18 P301L (four-repeat tau fragment) Alexa594 fluorescence, heparin fibrillization. Potency, µM (doses to about 57.7 µM). 280,000 tested, 0.93% active. AID 1463; further: nearly all actives have a fitted effect of over 55% in size
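Human K18 P301L tau (15 uM unlabeled plus 0.24 uM Alexa 594-labeled, final) in 100 mM sodium acetate pH 7 was mixed with compound and 20 uM heparin and incubated 6 hr at 37 C.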
G9a block – inhibitors of human histone lysine methyltransferase G9a; Potency, µM (titrated, usually from 102 µM), most hits filed as inhibitors; 350,000 tested, 8.8% active; G9a H3K9 monomethylation, AlphaScreen, 2 h; Q96KQ7; further: nearly all actives have a fitted effect of over 75% in size
Target sequence (Q96KQ7 913-1193 limits assumed): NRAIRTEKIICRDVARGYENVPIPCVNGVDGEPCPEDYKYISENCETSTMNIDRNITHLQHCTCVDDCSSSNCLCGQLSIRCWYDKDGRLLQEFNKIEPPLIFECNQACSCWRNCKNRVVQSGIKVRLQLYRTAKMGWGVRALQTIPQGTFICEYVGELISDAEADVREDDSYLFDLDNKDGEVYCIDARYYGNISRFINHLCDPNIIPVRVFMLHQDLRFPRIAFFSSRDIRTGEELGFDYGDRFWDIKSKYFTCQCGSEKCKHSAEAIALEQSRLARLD
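AlphaScreen read-out: biotin-H3K9 peptide (500 nM) methylation by 20 nM enzyme with 20 uM SAM, 2 h at room temperature after 15 min compound preincubation; anti-monomethyl H3K9 antibody plus donor/acceptor beads, 10 min dark.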
Numbers stand for hits; n = inactive; u = inconclusive; x = no result shown; [ ] = remark or other dose. Unless noted, the call rests on the fitted dose curve; in most records, active means well fitted curve in the direction sought with a large enough effect; inconclusive means small, poorly fitted or top-dose-only effect, or another doubt; inactive means no such curve, though single readings can be large; an effect the other way counts as inactive or inconclusive.

SMILES | Sfp inh | Tau fibril FP | Coupling enz | Tau ThT inhib | Tau fluor cs | G9a block
COCCn1c(C)cc(C(=O)COC(=O)c2c(C)nn(Cc3ccccc3)c2C)c1C | n | n | n | n | n | 79µM
COc1cc(NC2c3ccccc3C(=O)N2Cc2ccc3c(c2)OCO3)cc(OC)c1 (stereo not given) | n | n[0.0958 µM] | n | x | n[0.0958 µM] | 50µM
O=C(CS(=O)(=O)c1ccccc1)Nc1nnc(C(F)(F)F)s1 | n | x | n | x | x | u
CSc1nnc(-c2ccccc2N=Cc2c(C)[nH]n(-c3ccccc3)c2=O)c(=O)[nH]1 | n | n | n | n | n | n[0.501 µM]
CCOc1ccc(NC(=O)C(c2ccccn2)N(C(=O)CCl)c2ccc(F)cc2)cc1 (stereo not given) | u | n | n | u | n | 7.1µM
Cc1ccc2c(CNC3CCCCC3)c(C(=O)O)n(Cc3ccc(F)cc3)c2c1 | x | n | x | n | n | n
O=C(N/C(=C/c1ccco1)C(=O)N1CCCCC1)c1cccs1 | n | n | n | n | n | u
O=C(ONc1ccc(N=NC(=O)c2ccccc2O)cc1)c1ccccc1 | n | n | n | 4.47µM | u | u
Cc1cccc(-c2nn(-c3ccccc3)cc2C(=O)N(C)CC(=O)Nc2ccc(N3CCOCC3)cc2)c1 | x | x | x | x | x | 7.9µM
Cc1cccc2c(=O)cc(CSc3ccccc3NC(=O)C(C)(C)C)[nH]c12 | x | n | x | n | n | n
O=C(/C=C/c1ccco1)Nc1cccc(NC(=O)/C=C/c2ccco2)n1 | n | u | n | u | u | 10µM
O=C(O)CCn1cc(/C=C2\SC(=S)NC2=O)c(-c2ccccc2)n1 | n | n | n | n | n | u
CCOC(=O)c1c(NC(=S)Nc2ccc(OC)cc2)sc2c1CCC2 | u | n | n | n | n | n
CCOc1ccc(NC(=O)c2nn(C)c(C(=O)Nc3ccc(OCC)cc3)c2[N+](=O)[O-])cc1 | n | x | n | x | x | n[0.501 µM]
Cc1cccc(C)c1NC(=O)C[N+](C)(C)CC(O)COc1cccc2ccccc12 (stereo not given) | n | n | n | n | n | u
COc1ccc(-n2c(C(C)n3nc(C)c([N+](=O)[O-])c3C)n[nH]c2=S)cc1 (stereo not given) | n | n | n | n | n | 6.3µM
O=C(O)c1ccc(/C=C2\SC(=Nc3ccccc3)N(c3ccccc3)C2=O)cc1 | 79µM | n | n | n | n | u
CCn1cc(C(=O)NCc2ccccc2OC)c(=O)c2cc(S(=O)(=O)N3CCCCC3)ccc21 | x | n | x | n | n | n
COc1ccc(C2=CC(=O)C=CC2=O)cc1 | 3.2µM | 35µM | -36 | 14µM | u | 1.3µM
CCOc1ccc(NC(=S)NNc2ccnc3cc(Cl)ccc23)cc1 | 20µM | n | n | 13µM | u | 7.1µM
Cc1[nH]n(-c2ccccc2)c(=O)c1/C=N/N(C)c1ccccc1 | n | n | n | u | n | 12.6µM
CCOC(=O)CN1C(=O)N(c2ccc(C)c(C)c2)S(=O)(=O)c2ccccc21 | x | n | x | n | n | n
Cc1cc2ccccn2c1C(=O)Nc1ccccc1 | n | n | n | n | n | n
COc1ccc(/C=N/N(c2ccccc2)c2ccccc2)cc1O | n | x | x | x | x | u
Cc1cccc(CN2CCN(c3ncccn3)CC2)c1 | u | x | n | x | x | x
SMILES | Sfp inh | Tau fibril FP | Coupling enz | Tau ThT inhib | Tau fluor cs | G9a block
O=C(COC(=O)c1nc(Cl)ccc1Cl)NC1CCCCCC1 | x | x | x | x | x | n
CC1=CS(=O)(=O)CC1Sc1nc(C)n[nH]1 (stereo not given) | n | n | n | n | n | 50.1µM
FC(F)(F)c1cccc(N2CCN(CC3CC4C=CC3C4)CC2)c1 (stereo not given) | n | n | n | n | n | u
CC(C)(C)c1ccc(OCCCn2ccnc2)cc1 | n | x | n | x | x | 22.4µM
CCOc1ccc(S(=O)(=O)N2CCOCC2)cc1[N+](=O)[O-] | n | n | n | n | n | n
Cc1ccc(CNC(=O)c2ccc(CS(=O)(=O)Cc3ccc(F)cc3)o2)cc1 | x | n | x | n | n | n
CC12CCC(=O)N1C(C(=O)NCCN1C(=O)S/C(=C\c3ccccc3Cl)C1=O)CS2 (stereo not given) | x | x | x | x | x | n[12.7 µM]
Cc1c(C)n(CC(O)CNc2ccccc2)c2ccccc12 (stereo not given) | n | u | n | u | u | 12.6µM
Cn1c(C(=O)Nc2ccc3c(c2)OCCO3)cc2sccc21 | n | n | n | u | u | 50µM
CC[C@H]1C(c2cccc(C)c2)=NN(c2ccccc2)[C@@H]1CO | n | u | n | u | 32µM[quencher] | n
CNc1n[nH]c(=S)s1 | 35µM | n | n | n | n | 3.5µM
CCOc1ccc(/C=C/C2=Cc3c(sc(NC(=O)CSc4n[nH]c(N)n4)c3C#N)C(C)(C)C2)cc1 | 40µM | n | n | 14µM | u | u
CC(=O)Nc1ccc(OCC(O)CNC2CCCC2)cc1 (stereo not given) | n | n | -38 | u | n | n
CC(N)(Cc1ccc(O)cc1)C(=O)O (stereo not given) | x | n | x | n | n | u
CCN(CC)c1cc(C)c2cc(NC(=O)c3cccc(F)c3)ccc2n1 | x | n | x | u | 32µM[quencher] | n
Cc1ccc(NC(=O)CSc2nnc(-c3ccccn3)n2N)cc1F | n | n | n | u | n | n
O=C(O)c1ccc(N/N=C/c2ccc(-c3cccc(Cl)c3)o2)cc1 | n | n | n | x | 20µM[quencher] | u
Cc1ccc(CNC(=O)CS(=O)(=O)c2cccc3nsnc23)cc1 | x | n | x | n | n | n
COCCNC(=O)/C(C#N)=C/c1ccc(-c2ccc(OC)cc2[N+](=O)[O-])o1 | n | n | x | u | n | n
CC(C)(C)C(=O)C(Cl)C(=O)Nc1ccccc1 (stereo not given) | 45µM | u | n | 7.1µM | n | u
Cc1nn(S(=O)(=O)c2ccc(Br)cc2)c(C)c1S(=O)(=O)N1CCCCCC1 | x | n | x | n | n | n
CCOc1ccccc1OCCCC(=O)N(CC)CC(=O)Nc1ccc(NC(C)=O)cc1 | x | x | x | x | x | 50µM
Cc1ccccc1OCc1nc(-c2ccc(Br)o2)no1 | n | n | n | n | n | 79µM
COc1cc(NC(=O)c2ccc(F)cc2)c(OC)cc1NC(=O)CN1CCOCC1 | n | n | n | n | n | n[12.7 µM]
O=C(Nc1ccccc1F)C1CCN(C(=O)NCc2ccccc2)CC1 | n | x | n | x | x | n
O=C(Nc1cccc2ccccc12)c1ccc([N+](=O)[O-])cc1 | n | x | n | x | x | x
CCCc1nc2ccccc2c(=O)n1/N=C/c1ccc(O)cc1 | n | n | n | n | n | n
O=C(CSc1nc(NS(=O)(=O)c2ccccc2)cc(=O)[nH]1)Nc1ccc(Cl)cc1 | n | u | n | n | n | 71µM
CC(C)(C)c1ccc(/C=N/N2CCN(c3ccccn3)CC2)cc1 | n | n | n | u | n | x
O=C(Cn1cnc([N+](=O)[O-])c1)NCc1ccc(F)cc1 | n | n | n | n | n | x
